# The entries come from a sample that favours hits as a whole.
# TbPYK inhibitor: blocks Trypanosoma brucei pyruvate kinase; AID 624173; 0.12% of 410,000 active; Q57TT1; Potency, µM (highest dose often 76.8 µM), without a hit: at the top dose activity, negative = inhibition, hits mostly inhibitors; TbPYK enzyme, Kinase-Glo Plus ATP luminescence, 45 min; note: potency is the fitted concentration of half-maximal effect; % is set by controls: 0 for no effect and ±100 for the full control effect; nearly all actives have a fitted effect of over 50% in size
#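 Enzyme and substrate buffer are dispensed first and compound is pin-transferred. ADP at 130 uM final then starts the reaction, which runs 45 min at room temperature. Detection reagent is added for 10 min before luminescence is imaged.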
# Cycloheximide cs: counter-screen for Shiga toxin inhibitors: cycloheximide protein synthesis inhibition; cell reporter, cycloheximide protein synthesis inhibition counterscreen; max response, %; 12% of 300,000 active; AID 2314; in the data active = max response mostly above about 13%, no sharp cut-off; inactive = mostly below about 14%; note: read at 38.3 µM for the half of the compounds with a filed dose; 0% is about no effect
# LmPK inh: inhibitors of Leishmania mexicana pyruvate kinase | Q27686 | 0.37% of 290,000 active | purified LmPK, Kinase-Glo ATP luminescence, 1 h | AID 1721 | Potency, µM (doses to about 57.5 µM), without a hit: at the top dose activity change, negative = inhibition, actives largely listed as inhibitors; note: potency is the fitted concentration of half-maximal effect; % is set by controls: 0 for no effect and ±100 for the full control effect
#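 Kinase-Glo luminescence read after 1 h RT reaction of 0.1 nM LmPK with 0.5 mM PEP and 0.1 mM ADP. Activity scaled between uninhibited and enzyme-free controls.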
# Giardia FBPA inh: inhibitors of Giardia lamblia fructose-1,6-bisphosphate aldolase. A8B2U2. purified Giardia FBPA. Potency, µM (top dose mostly 59.6 µM), inactives show at the highest dose activity, negative = inhibition, actives largely listed as inhibitors. 0.71% of 290,000 active; note: potency is the fitted concentration of half-maximal effect; % is set by controls: 0 for no effect and ±100 for the full control effect; nearly all actives have a fitted effect of over 55% in size
# Target sequence (A8B2U2 whole entry, looked up): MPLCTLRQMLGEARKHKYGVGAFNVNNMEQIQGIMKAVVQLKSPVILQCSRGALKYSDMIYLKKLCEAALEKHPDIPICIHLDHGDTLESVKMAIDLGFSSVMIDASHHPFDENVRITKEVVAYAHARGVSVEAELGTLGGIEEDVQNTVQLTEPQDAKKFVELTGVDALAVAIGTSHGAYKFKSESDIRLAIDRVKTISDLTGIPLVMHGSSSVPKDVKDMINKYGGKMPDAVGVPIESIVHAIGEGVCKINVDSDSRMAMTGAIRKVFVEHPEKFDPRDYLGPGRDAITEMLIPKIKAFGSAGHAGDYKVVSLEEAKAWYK
#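 40 nM FBPA preincubated 10 min at RT with compound (up to 57.5 uM final), then substrate plus GAPDH/TPI/NAD/arsenate coupling and diaphorase/resazurin added. Fluorescence read after 20 min at RT, 525/598 nm.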
# Shiga toxin inh: Shiga toxin inhibition. Vero cells, Shiga toxin protein synthesis inhibition reporter. inhibition, % at 38.7 µM. 9.2% of 290,000 active. AID 2315; in the data active = inhibition mostly above about 28%, no sharp cut-off; inactive = mostly below about 43%; note: 0% is about no effect
# Sm TGR block: inhibitors of Schistosoma mansoni thioredoxin glutathione reductase. AID 485364. Potency, µM (titrated, usually from 114 µM), for the others: at the top dose activity change, negative = inhibition, most hits filed as inhibitors. purified TGR, DTNB reduction, TNB absorbance 405 nm. 3% of 360,000 active. Q962Y6; note: potency is the fitted concentration of half-maximal effect; % is set by controls: 0 for no effect and ±100 for the full control effect; nearly all actives have a fitted effect of over 60% in size
#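 First, TGR (20 nM dispensed) and NADPH were mixed with compound. Second, a 15 min room-temperature incubation followed. Third, further NADPH and then DTNB were added to start the reaction. Finally, TNB absorbance was monitored kinetically.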
# * marks the source's active call; other numbers are inactive results; u = inconclusive; x = no result shown; [ ] = remark or other dose. Unless noted, calls come from the whole dose curve; as a rule, active = well fitted curve in the direction sought with a large enough effect; inconclusive = small, poorly fitted or top-dose-only effect, or another doubt; inactive = no such curve, though single readings can be large; an effect the other way counts as inactive or inconclusive.
SMILES,TbPYK inhibitor,Cycloheximide cs,LmPK inh,Giardia FBPA inh,Shiga toxin inh,Sm TGR block
CCOc1ccccc1Nc1ccc(C(=O)O)cc1N,-3%,10,0%,-5%,-6,-20%
CC(=O)c1ccc(N2CCC(C)CC2)c(F)c1,-1%,29*,-8%,4%,41,-3%
CCCCN(CC)C(=O)CCCn1c(=O)c2cccn2c2ccccc21,3%,x,x,x,x,-3%
CCCOc1ncnc2c1[nH]c1ccccc12,5%,42*,2%,-6%,60,2%
CC(NC(=O)c1ccco1)c1ccc(-n2ccnc2)cc1 (configuration not stated),-3%,x,x,x,x,2%
COc1ccc(CNC(=O)c2ccccc2[N+](=O)[O-])cc1,-1%,-2,-2%,0%,-7,8%
CCc1ccc(S(=O)(=O)NCc2ccc3c(c2)CCN3C(=O)c2ccc(C)cc2)cc1,-6%,x,x,x,x,-12%
CC(C)=CCC/C(C)=C/CO/N=C1/C[C@@H](O)[C@@H](O)[C@@H]2[C@@H]3C(=O)N(Cc4ccccc4)C(=O)[C@H]3CC[C@@H]12,x,x,x,1%[12.9 µM],x,x
O=C(CN(C(=O)CCC(=O)Nc1nccs1)c1ccc(F)cc1)NCc1ccccc1,-2%,-5,0%,x,-1,-2%
COc1cc(C=C2C(=O)c3ccccc3C2=O)cc(OC)c1OC,-29%,9,3%,7%,34,5%
Cc1ccc(C)c(N2CCN(C(=O)c3cc4cc5ccc(C)cc5nc4o3)CC2)c1,-1%,x,x,x,x,-10%
CCCOC(=O)c1ccc(NC(=O)c2ccc(Br)o2)cc1,-12%,56*,-4%,-12%,52*,-11%
CCN(C(=O)CN1C(=O)c2ccc([N+](=O)[O-])cc2C1=O)C1CCS(=O)(=O)C1 (configuration not stated),5%,x,x,x,x,0%
COc1ccc(NC(=O)c2ccco2)cc1N,-14%,65*,-12%,40µM*,66*,-5%
COc1ccccc1-c1nnc(SCc2nc3ccccc3s2)n1C,-2%,16,-9%,-2%,26,-17%
COc1cccc([C@@H]2Oc3ccc(Br)cc3C(=O)[C@H]2OC(=O)NCCOc2ccccc2)c1,x,x,x,1%,x,x
COc1ccc(N2Cc3ccc(OC)c(OC)c3C2=O)cc1,1%,48*,5%,0%,76*,11%
O=C(/C=C/c1ccco1)Nc1ccc(N2CCCC2)cc1,-23%,68*,-17%,1%,66*,-27%
COc1cc(Cl)ccc1OCc1cc(C(=O)N2CCN(C3CCCCC3)CC2)no1,2%,x,x,x,x,x
CC(C)Oc1ccc(CNC(=O)c2ccc3nc(Cc4ccccc4)oc3c2)cc1,-3%,x,x,x,x,2%
CC1CN(C(=O)COc2ccc3c(-c4ccccc4)cc(=O)oc3c2)CC(C)O1 (configuration not stated),4%,x,x,x,x,-5%
COC(=O)c1ccccc1NC(=O)C1CCCCC1C(=O)O (configuration not stated),-17%,-3,-4%,6%,-6,5%
Brc1cccc(Cn2c(-c3cncs3)nc3ccccc32)c1,4%,12,7%,7%,32*,-17%
CN(c1nnc(NC(=O)Nc2ccc(Br)cc2)s1)C1CCCCC1,-7%,x,x,x,x,6%
COc1ccccc1-c1noc(-c2ccncc2)n1,-4%,27*,u,7%,64*,-5%
SMILES,TbPYK inhibitor,Cycloheximide cs,LmPK inh,Giardia FBPA inh,Shiga toxin inh,Sm TGR block
O=C(/C=C/c1cnc2ccccc2n1)NC12CC3CC(CC(C3)C1)C2,-3%,54*,-4%,-4%,136*,-10%
O=C(Cc1ccc(Br)cc1)Nc1nc2ccccc2[nH]1,-1%,14*,-2%,1%,22,11%
CCCS(=O)(=O)C/C(N)=N/OC(=O)c1ccc(Cl)cc1,6%,-2,3%,1%,69,2%
CCN(CC(=O)Nc1c(F)cccc1F)C(=O)CSC(=S)N1CCCC1,-19%,x,x,x,x,-30%
Nc1c(C(=O)c2ccc(Cl)cc2)oc2ccccc12,-15%,32*,6%,-2%,65*,-20%
O=C(CCn1c(=O)oc2ccccc21)N1CCC2(CC1)OCCO2,16µM*,14*,6%,0%,19,5%
COc1ccc(NC(=O)c2c(NCc3ccc(OC)c(OC)c3OC)sc3c2CCC3)c(OC)c1,u,x,x,x,x,40µM*
Cn1c(C2=C(O)CN(Cc3ccccc3)C2=N)nc2ccccc21,-19%,33*,1%,0%,33*,18%
Cc1cccc(/C=N/NC(=O)NC23CC4CC(CC(C4)C2)C3)n1,0%,20*,-4%,12%,32,-1%
O=C(Nc1ccc(O)c(-c2nc3ccccc3s2)c1)C1=COCCO1,0%,-2,3%,-1%,1,0%
CCCC(=O)Nc1nnc([C@H]2C[C@H](O)[C@@H](CO)O2)s1,-11%,x,x,x,x,x
CSc1ccc(CC(=O)N2CCC(n3nccc3NC(=O)C3CC3)CC2)cc1,-7%,45*,1%,u,75*,-26%
CC1=C(C)CC(C(=O)Nc2nc(C)cs2)C(C(=O)O)C1 (configuration not stated),0%,-3,0%,-1%,-15,11%
Cc1ccc(-c2nc3ccccc3o2)cc1NC(=O)Cc1cccs1,4%,14,2%,10%,25,7%
COC(=O)Cc1ccc(NC(=O)c2ccc(NC(=O)c3ccco3)cc2)cc1,0%,8,0%,0%,25,12%
O=C(c1ccccc1)c1cccc(NC(=O)c2ccc(Br)o2)c1,4%,39*,-4%,-2%,95,-2%
O=C(CSc1ccc2ccccc2c1)NCc1cccs1,0%,32*,3%,-3%,15,7%
Cc1ccc(C(=O)Nc2ccc3ccccc3n2)cc1,8%,41*,-17%,-2%,42*,0%
C#CCOCCOCCOCCNc1nc(N2CCN(C(=O)[C@H]([C@@H](C)CC)n3cc([C@@H](N)CC(C)C)nn3)CC2)nc(N2CCN(C(=O)[C@H](Cc3ccc(O)cc3)n3cc([C@@H](N)CC(C)C)nn3)CC2)n1,0%,-2,1%,1%,14,0%
Cc1nc(SCC(=O)Nc2nc3ccccc3s2)c(C#N)c(C)c1C,u,29*,6%,-3%,34,-22%
C[C@H]1/C=C\CC(=O)OC[C@H](C)C(=O)N2CCC[C@@H]2C(=O)OC1,x,x,x,1%[12.9 µM],x,x
COC(=O)Nc1ccc(NC(C)=O)cc1,5%,-2,-1%,0%,-3,-1%
O=C(Nc1ccccc1N1CCCC1)c1cc2ccccc2o1,4%,52*,-6%,15%,97*,-20%
COc1ccc(NS(=O)(=O)c2ccc(NC(=O)c3ccc(CN4CCOCC4)cc3)cc2)cc1,-1%,8,6%,-2%,-16,u
